“And” between values parts separate entries of the source, which are not always exact repeats. Equal entries are not always repeated. The whole screen tested about 5,500 compounds, of which about 2,000 (36%) were called active. Not shown: some 18% with an inconclusive outcome. No stated cut-off is given here; in the data, active means normalized growth mostly below about 0.91 (no sharp cut-off); inconclusive means no clear call, values can overlap the other calls; inactive means mostly above about 0.92. Some of the results follow.
Assay: chemical genetic growth profiling, strain panel (AID 1159580);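 further: tested at 20 µM; growth read once vehicle control cultures reached saturation at 30 °C; 1 = growth at the plate median or of vehicle wells; lower values mean less growth of the strain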
Settings: S. cerevisiae deletion strains, growth OD

Measured: normalized growth

COC1CC(O[C@H]2CC[C@]3(C=O)C4CC[C@]5(C)C(C6=CC(=O)OC6)CC[C@]5(O)C4CC[C@]3(O)C2)OC(C)C1O (some centres not stated)
inactive: locus YAL013W, strain DEP1, active compounds read low 1.02 | locus YAL021C, strain ccr4, active compounds read low 0.938 | locus YAL026C, strain drs2, active compounds read low 1.02 | locus YAL030W, strain snc1, active compounds read low 0.978 | locus YBL061C, strain skt5, active compounds read low 0.99 | locus YBR009C, strain hhf1, active compounds read low 0.985 | locus YBR021W, strain FUR4, active compounds read low 1.01 | locus YBR023C, strain chs3, active compounds read low 0.967 | locus YBR171W, strain sec66, active compounds read low 1 | locus YBR229C, strain ROT2, active compounds read low 1.02 | locus YBR231C, strain swc5, active compounds read low 1 | locus YBR279W, strain paf1, active compounds read low 1 | locus YCL011C, strain gbp2, active compounds read low 0.961 | locus YCL016C, strain dcc1, active compounds read low 0.954 | locus YCL029C, strain bik1, active compounds read low 0.994 | locus YCL069W, strain vba3, active compounds read low 0.969 | locus YCR088W, strain abp1, active compounds read low 0.983 | locus YDL005C, strain med2, active compounds read low 0.969 | locus YDL035C, strain GPR1, active compounds read low 1.04 | locus YDL040C, strain nat1, active compounds read low 0.986 | locus YDL074C, strain BRE1, active compounds read low 1.09 | locus YDL101C, strain DUN1, active compounds read low 1.02 | locus YDL134C, strain PPH21, active compounds read low 1.02 | locus YDL185W, strain tfp1, active compounds read low 0.995 | locus YDL192W, strain arf1, active compounds read low 1.02 | locus YDR001C, strain nth1, active compounds read low 0.955 | locus YDR069C, strain doa4, active compounds read low 0.994 | locus YDR101C, strain arx1, active compounds read low 1.02 | locus YDR137W, strain rgp1, active compounds read low 0.975 | locus YDR159W, strain sac3, active compounds read low 1 | locus YDR162C, strain NBP2, active compounds read low 1.03 | locus YDR195W, strain ref2 0.914 | locus YDR297W, strain sur2, active compounds read low 0.999 | locus YDR318W, strain mcm21, active compounds read low 1.01 | locus YDR334W, strain swr1, active compounds read low 0.977 | locus YDR335W, strain msn5, active compounds read low 0.955 | locus YDR388W, active compounds read low 0.987 | locus YDR392W, strain spt3, active compounds read low 0.903 | locus YDR502C, strain sam2, active compounds read low 0.987 | locus YEL003W, strain gim4, active compounds read low 1.01 | locus YEL037C, strain rad23, active compounds read low 0.977 | locus YEL061C, strain CIN8 (second series), active compounds read low 0.981 | locus YER015W, strain faa2, active compounds read low 0.975 | locus YER016W, strain bim1, active compounds read low 0.983 | locus YER110C, active compounds read low 0.986 | locus YER111C, strain swi4, active compounds read low 0.994 | locus YER155C, strain BEM2 (second series), active compounds read low 1.01 | locus YER155C, strain BEM2, active compounds read low 1.01 | locus YER167W, strain BCK2, active compounds read low 1.03 | locus YFR010W, strain ubp6, active compounds read low 1 | locus YGL078C, strain dbp3, active compounds read low 0.992 | locus YGL086W, strain mad1, active compounds read low 0.998 | locus YGL167C, strain pmr1, active compounds read low 0.976 | locus YGL173C, strain kem1, active compounds read low 0.992 | locus YGL227W, strain vid30, active compounds read low 0.987 | locus YGL240W, strain doc1, active compounds read low 1 | locus YGL248W, strain PDE1, active compounds read low 1.01 | locus YGL253W, strain hxk2, active compounds read low 0.997 | locus YGR078C, strain PAC10, active compounds read low 1.02 | locus YGR135W, strain pre9, active compounds read low 0.981 | locus YGR229C, strain SMI1, active compounds read low 1.04 | locus YGR252W, strain gcn5, active compounds read low 0.949 | locus YHR013C, strain ard1, active compounds read low 0.934 | locus YHR027C, strain rpn1, active compounds read low 0.97 | locus YHR030C, strain SLT2, active compounds read low 1.02 and 0.984 | locus YHR079C, strain IRE1 (second series), active compounds read low 0.998 | locus YHR079C, strain IRE1, active compounds read low 1.01 | locus YHR094C, strain hxt1, active compounds read low 0.984 | locus YHR129C, strain ARP1, active compounds read low 1.02 | locus YHR142W, strain chs7, active compounds read low 0.918 | locus YHR200W, strain rpn10, active compounds read low 0.992 | locus YIL066C, strain RNR3, active compounds read low 1.05 | locus YIL073C, strain SPO22, active compounds read low 1.01 | locus YIL125W, strain kgd1, active compounds read low 1 | locus YIR030C, strain dcg1, active compounds read low 0.993 | locus YJL092W, strain hpr5, active compounds read low 0.985 | locus YJL095W, strain BCK1 (second series), active compounds read low 0.987 | locus YJL095W, strain BCK1, active compounds read low 1.04 and 0.985 | locus YJL115W, strain asf1, active compounds read low 0.964 | locus YJL129C, strain trk1, active compounds read low 0.958 | locus YJL134W, strain LCB3, active compounds read low 1.01 | locus YJL154C, strain vps35, active compounds read low 0.967 | locus YJL164C, strain tpk1, active compounds read low 0.99 | locus YJL166W, strain qcr8, active compounds read low 0.996 | locus YJL168C, strain set2, active compounds read low 0.994 | locus YJL187C, strain SWE1 (second series), active compounds read low 1.02 | locus YJR066W, strain TOR1, active compounds read low 0.904 | locus YKL009W, strain mrt4, active compounds read low 1.04 | locus YKL068W, active compounds read low 1 | locus YKL085W, strain MDH1 (second series), active compounds read low 1 | locus YKL085W, strain MDH1, active compounds read low 1 | locus YKL160W, strain elf1, active compounds read low 0.962 | locus YKL190W, strain CNB1, active compounds read low 1.02 | locus YKR001C, strain vps1, active compounds read low 0.992 | locus YKR026C, strain gcn3, active compounds read low 0.987 | locus YKR091W, strain srl3, active compounds read low 0.968 | locus YLL001W, strain dnm1, active compounds read low 0.963 | locus YLL026W, active compounds read low 0.982 | locus YLL041C, strain sdh2, active compounds read low 0.971 | locus YLR027C, strain aat2, active compounds read low 1.02 | locus YLR039C, strain RIC1, active compounds read low 1.08 | locus YLR058C, strain SHM2, active compounds read low 1.03 | locus YLR102C, strain apc9, active compounds read low 0.996 | locus YLR113W, strain HOG1, active compounds read low 1.02 | locus YLR221C, strain rsa3, active compounds read low 1.02 | locus YLR258W, strain gsy2, active compounds read low 0.962 | locus YLR262C, strain YPT6 (second series), active compounds read low 1.01 | locus YLR262C, strain YPT6, active compounds read low 1.11 | locus YLR268W, strain sec22, active compounds read low 1.02 | locus YLR320W, strain mms22, active compounds read low 1.03 | locus YLR330W, strain CHS5, active compounds read low 1.02 | locus YLR342W, strain FKS1 (second series), active compounds read low 1.06 | locus YLR342W, strain FKS1, active compounds read low 1 | locus YLR357W, strain rsc2, active compounds read low 0.95 | locus YLR370C, strain arc18, active compounds read low 0.98 | locus YLR371W, strain rom2, active compounds read low 1.01 | locus YLR384C, strain iki3, active compounds read low 0.969 | locus YLR418C, strain cdc73, active compounds read low 0.958 | locus YML016C, strain PPZ1, active compounds read low 1.02 | locus YML032C, strain rad52, active compounds read low 0.994 | locus YML120C, strain ndi1, active compounds read low 0.947 | locus YML124C, strain tub3, active compounds read low 0.997 | locus YMR058W, strain fet3, active compounds read low 0.992 | locus YMR078C, strain ctf18, active compounds read low 0.99 | locus YMR125W, strain sto1, active compounds read low 0.926 | locus YMR129W, active compounds read low 0.989 | locus YMR205C, strain PFK2, active compounds read low 0.984 | locus YMR223W, strain ubp8, active compounds read low 0.995 | locus YMR231W, strain pep5, active compounds read low 1 | locus YMR307W, strain GAS1, active compounds read low 1.16 | locus YNL067W, strain RPL9B, active compounds read low 1 | locus YNL071W, strain lat1, active compounds read low 0.967 | locus YNL183C, strain NPR1, active compounds read low 0.927 | locus YNL209W, strain ssb2, active compounds read low 0.984 | locus YNL233W, strain BNI4, active compounds read low 1.02 | locus YNL248C, strain rpa49, active compounds read low 0.904 | locus YNL250W, strain rad50, active compounds read low 0.972 | locus YNL271C, strain bni1, active compounds read low 1.01 | locus YNL298W, strain CLA4, active compounds read low 0.998 | locus YNL307C, strain MCK1, active compounds read low 0.998 | locus YNL322C, strain KRE1 (second series), active compounds read low 0.971 | locus YNL322C, strain KRE1, active compounds read low 1.02 | locus YNR049C, strain mso1, active compounds read low 0.951 | locus YNR052C, strain pop2, active compounds read low 0.988 | locus YOL012C, strain htz1 0.64 | locus YOL147C, strain pex11, active compounds read low 0.987 | locus YOR001W, strain rrp6, active compounds read low 0.989 | locus YOR061W, strain CKA2, active compounds read low 1.05 | locus YOR069W, strain VPS5, active compounds read low 1.02 | locus YOR070C, strain gyp1, active compounds read low 1 | locus YOR080W, strain dia2, active compounds read low 0.991 | locus YOR083W, strain WHI5, active compounds read low 0.973 | locus YOR106W, strain vam3, active compounds read low 0.922 | locus YOR136W, strain idh2, active compounds read low 0.958 | locus YOR144C, strain elg1, active compounds read low 0.989 | locus YOR184W, strain ser1, active compounds read low 1.04 | locus YOR231W, strain MKK1, active compounds read low 1.01 | locus YOR265W, strain rbl2, active compounds read low 0.997 | locus YOR270C, strain vph1, active compounds read low 1.08 | locus YOR290C, strain snf2, active compounds read low 0.888 | locus YOR316C, strain cot1, active compounds read low 0.984 | locus YPL051W, strain arl3, active compounds read low 0.992 | locus YPL055C, strain LGE1, active compounds read low 1.06 | locus YPL078C, strain atp4, active compounds read low 0.927 | locus YPL106C, strain sse1, active compounds read low 0.966 | locus YPL240C, strain hsp82, active compounds read low 0.988 | locus YPL256C, strain CLN2, active compounds read low 1.01 | locus YPR119W, strain clb2, active compounds read low 0.992 | locus YPR141C, strain kar3, active compounds read low 0.992 | locus YPR163C, strain tif3, active compounds read low 0.993 | locus YPR167C, strain met16, active compounds read low 0.987 | strain wtn01, active compounds read low 1.01

Reference: PubChem BioAssay AID1159580 (chemical genetic matrix, 2015)
